Measurements: ChEMBL document CHEMBL2218924, “A broad activity screen in support of a chemogenomic map for kinase signalling research and drug discovery” (Biochem J, 2013)

What was measured:
[1] = target: T1, Ephrin type-A receptor 3 (Homo sapiens) (UniProt P29320); conditions: at 10 µM
T1 sequence (whole entry): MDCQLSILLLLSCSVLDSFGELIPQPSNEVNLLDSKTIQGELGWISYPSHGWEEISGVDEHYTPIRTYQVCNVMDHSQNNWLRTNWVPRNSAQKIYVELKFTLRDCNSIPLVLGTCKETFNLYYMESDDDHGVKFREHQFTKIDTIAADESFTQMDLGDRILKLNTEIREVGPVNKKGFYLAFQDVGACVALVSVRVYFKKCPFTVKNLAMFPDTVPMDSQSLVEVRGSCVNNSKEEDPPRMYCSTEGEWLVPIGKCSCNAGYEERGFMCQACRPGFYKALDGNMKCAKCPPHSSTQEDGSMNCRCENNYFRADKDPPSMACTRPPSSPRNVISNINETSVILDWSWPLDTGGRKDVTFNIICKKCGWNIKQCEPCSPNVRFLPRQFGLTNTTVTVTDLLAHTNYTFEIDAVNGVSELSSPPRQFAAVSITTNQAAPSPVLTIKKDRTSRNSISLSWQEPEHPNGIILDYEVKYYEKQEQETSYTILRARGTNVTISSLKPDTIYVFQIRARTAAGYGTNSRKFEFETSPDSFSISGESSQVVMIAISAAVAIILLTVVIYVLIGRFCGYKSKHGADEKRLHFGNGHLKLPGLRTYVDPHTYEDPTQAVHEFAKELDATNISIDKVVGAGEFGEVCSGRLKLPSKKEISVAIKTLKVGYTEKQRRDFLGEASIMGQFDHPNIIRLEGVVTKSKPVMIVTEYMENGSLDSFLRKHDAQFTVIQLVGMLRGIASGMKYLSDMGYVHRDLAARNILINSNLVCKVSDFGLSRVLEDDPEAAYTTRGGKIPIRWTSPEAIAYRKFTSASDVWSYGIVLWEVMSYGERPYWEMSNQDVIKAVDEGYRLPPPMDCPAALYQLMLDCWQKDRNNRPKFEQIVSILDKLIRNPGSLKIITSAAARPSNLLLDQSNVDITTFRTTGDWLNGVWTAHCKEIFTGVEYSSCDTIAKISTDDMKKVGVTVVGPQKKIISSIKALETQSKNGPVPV

[2] = target: Ephrin type-A receptor 5 (Homo sapiens) (UniProt P54756); conditions: at 10 µM
Ephrin type-A receptor 5 (Homo sapiens), sequence (P54756 whole entry): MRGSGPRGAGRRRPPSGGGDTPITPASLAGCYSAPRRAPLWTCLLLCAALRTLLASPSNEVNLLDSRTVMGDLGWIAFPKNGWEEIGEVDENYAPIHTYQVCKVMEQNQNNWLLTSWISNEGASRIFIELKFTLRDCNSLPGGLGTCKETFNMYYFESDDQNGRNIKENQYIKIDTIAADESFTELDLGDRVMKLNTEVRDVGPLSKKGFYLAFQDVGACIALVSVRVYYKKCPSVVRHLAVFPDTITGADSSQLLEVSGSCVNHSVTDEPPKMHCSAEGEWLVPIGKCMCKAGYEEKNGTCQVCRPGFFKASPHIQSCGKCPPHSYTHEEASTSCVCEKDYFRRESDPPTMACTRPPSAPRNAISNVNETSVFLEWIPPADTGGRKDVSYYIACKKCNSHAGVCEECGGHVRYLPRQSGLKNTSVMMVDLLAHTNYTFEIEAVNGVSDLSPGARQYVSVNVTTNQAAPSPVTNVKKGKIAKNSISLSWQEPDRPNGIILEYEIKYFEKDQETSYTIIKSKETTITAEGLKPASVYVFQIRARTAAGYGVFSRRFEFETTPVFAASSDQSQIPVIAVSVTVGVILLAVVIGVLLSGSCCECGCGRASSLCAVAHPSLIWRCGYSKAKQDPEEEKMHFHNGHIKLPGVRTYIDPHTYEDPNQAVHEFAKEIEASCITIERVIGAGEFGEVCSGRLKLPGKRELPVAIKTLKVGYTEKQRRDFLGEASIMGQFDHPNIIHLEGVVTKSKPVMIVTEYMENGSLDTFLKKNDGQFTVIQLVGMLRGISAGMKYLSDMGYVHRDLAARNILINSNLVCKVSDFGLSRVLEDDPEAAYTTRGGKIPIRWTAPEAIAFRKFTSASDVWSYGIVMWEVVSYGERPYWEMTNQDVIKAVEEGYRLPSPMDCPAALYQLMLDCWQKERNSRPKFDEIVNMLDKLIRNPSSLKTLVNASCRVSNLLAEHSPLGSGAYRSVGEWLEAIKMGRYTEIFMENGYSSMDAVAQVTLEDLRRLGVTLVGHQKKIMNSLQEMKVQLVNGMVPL

[3] = target: Ephrin type-A receptor 7 (Homo sapiens) (UniProt Q15375); conditions: at 10 µM
Ephrin type-A receptor 7 (Homo sapiens), sequence (Q15375 28-998 limits assumed): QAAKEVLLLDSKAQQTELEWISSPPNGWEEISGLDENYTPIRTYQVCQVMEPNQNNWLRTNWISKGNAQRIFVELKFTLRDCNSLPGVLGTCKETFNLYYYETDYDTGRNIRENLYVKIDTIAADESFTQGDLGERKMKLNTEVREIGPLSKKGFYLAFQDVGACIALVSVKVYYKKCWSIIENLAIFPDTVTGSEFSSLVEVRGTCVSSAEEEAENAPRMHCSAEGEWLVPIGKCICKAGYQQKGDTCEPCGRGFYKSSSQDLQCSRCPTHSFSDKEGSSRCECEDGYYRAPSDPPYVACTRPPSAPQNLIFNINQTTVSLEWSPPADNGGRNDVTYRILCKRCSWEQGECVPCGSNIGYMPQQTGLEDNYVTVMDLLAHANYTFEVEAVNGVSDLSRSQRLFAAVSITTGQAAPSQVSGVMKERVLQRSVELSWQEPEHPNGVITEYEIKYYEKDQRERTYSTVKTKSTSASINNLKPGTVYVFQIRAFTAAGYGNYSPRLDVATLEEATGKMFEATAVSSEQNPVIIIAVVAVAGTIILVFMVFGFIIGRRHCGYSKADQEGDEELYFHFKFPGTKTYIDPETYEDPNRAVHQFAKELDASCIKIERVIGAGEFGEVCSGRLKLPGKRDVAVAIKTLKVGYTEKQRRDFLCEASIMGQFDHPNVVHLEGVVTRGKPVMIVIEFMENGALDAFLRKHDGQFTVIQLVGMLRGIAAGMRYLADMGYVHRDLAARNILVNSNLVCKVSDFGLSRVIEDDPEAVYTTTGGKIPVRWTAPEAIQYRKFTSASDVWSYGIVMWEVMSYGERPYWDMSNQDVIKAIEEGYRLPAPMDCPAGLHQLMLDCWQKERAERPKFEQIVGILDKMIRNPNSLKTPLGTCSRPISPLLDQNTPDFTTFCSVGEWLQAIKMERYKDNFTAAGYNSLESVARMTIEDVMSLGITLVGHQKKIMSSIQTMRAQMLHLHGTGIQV

[4] = target: T2, Ephrin type-A receptor 8 (Homo sapiens) (UniProt P29322); conditions: at 1 µM
T2 sequence (whole entry): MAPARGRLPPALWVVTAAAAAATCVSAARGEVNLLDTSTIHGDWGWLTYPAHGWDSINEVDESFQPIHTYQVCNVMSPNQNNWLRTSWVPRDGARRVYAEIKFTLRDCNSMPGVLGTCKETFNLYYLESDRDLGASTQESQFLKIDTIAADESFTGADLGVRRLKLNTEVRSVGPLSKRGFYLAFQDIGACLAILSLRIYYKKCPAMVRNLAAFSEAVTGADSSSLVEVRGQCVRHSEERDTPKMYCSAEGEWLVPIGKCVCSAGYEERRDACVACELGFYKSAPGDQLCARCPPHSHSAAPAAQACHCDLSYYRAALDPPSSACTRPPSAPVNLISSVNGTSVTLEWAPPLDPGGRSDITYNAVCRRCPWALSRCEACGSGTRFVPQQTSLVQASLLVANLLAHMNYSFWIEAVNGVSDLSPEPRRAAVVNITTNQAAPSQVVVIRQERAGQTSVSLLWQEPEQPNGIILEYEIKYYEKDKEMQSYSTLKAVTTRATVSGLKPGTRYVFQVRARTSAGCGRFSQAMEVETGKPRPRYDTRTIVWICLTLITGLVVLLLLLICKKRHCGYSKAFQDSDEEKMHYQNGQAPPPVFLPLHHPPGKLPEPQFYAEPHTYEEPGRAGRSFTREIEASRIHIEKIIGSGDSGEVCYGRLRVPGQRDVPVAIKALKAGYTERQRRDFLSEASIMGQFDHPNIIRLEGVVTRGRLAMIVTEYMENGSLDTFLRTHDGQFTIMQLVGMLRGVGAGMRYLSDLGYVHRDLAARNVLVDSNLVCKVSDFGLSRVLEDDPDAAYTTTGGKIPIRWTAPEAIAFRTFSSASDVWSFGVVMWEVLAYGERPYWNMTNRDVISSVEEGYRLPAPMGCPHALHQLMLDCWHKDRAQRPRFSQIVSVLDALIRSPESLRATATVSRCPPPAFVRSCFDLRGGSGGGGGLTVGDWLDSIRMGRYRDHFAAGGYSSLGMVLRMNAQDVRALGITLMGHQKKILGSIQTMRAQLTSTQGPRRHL

[5] = target: T2, Ephrin type-A receptor 8 (Homo sapiens); conditions: at 10 µM
[6] = target: T3, Ephrin type-B receptor 1 (Homo sapiens) (UniProt P54762); conditions: at 1 µM
T3 sequence (whole entry): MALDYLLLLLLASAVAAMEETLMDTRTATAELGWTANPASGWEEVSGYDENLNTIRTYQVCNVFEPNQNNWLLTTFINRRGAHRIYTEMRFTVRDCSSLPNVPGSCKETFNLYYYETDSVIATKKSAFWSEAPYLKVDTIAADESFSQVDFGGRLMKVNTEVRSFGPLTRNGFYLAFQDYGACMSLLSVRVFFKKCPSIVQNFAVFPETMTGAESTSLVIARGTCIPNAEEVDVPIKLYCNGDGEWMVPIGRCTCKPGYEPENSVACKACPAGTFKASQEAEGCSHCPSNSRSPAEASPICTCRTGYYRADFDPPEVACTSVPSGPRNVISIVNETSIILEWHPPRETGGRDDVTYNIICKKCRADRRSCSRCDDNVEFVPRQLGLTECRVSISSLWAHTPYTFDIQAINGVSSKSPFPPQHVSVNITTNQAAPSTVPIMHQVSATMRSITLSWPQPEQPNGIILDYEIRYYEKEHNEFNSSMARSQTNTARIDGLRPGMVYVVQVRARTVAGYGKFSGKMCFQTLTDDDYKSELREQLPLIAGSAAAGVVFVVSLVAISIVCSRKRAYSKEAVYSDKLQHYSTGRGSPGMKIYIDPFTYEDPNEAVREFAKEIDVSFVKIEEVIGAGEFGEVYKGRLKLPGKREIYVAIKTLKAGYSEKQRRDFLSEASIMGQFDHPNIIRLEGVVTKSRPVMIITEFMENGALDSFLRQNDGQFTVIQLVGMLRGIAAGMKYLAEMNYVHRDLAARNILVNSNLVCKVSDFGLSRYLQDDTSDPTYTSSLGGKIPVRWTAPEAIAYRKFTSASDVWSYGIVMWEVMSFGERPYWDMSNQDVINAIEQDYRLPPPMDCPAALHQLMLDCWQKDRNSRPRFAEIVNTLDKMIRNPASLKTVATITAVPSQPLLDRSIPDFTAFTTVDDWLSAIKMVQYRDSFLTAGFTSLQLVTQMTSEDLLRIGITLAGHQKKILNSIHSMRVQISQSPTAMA

[7] = target: T3, Ephrin type-B receptor 1 (Homo sapiens); conditions: at 10 µM
[8] = target: T4, Ephrin type-B receptor 3 (Homo sapiens) (UniProt P54753); conditions: at 10 µM
T4 sequence (whole entry): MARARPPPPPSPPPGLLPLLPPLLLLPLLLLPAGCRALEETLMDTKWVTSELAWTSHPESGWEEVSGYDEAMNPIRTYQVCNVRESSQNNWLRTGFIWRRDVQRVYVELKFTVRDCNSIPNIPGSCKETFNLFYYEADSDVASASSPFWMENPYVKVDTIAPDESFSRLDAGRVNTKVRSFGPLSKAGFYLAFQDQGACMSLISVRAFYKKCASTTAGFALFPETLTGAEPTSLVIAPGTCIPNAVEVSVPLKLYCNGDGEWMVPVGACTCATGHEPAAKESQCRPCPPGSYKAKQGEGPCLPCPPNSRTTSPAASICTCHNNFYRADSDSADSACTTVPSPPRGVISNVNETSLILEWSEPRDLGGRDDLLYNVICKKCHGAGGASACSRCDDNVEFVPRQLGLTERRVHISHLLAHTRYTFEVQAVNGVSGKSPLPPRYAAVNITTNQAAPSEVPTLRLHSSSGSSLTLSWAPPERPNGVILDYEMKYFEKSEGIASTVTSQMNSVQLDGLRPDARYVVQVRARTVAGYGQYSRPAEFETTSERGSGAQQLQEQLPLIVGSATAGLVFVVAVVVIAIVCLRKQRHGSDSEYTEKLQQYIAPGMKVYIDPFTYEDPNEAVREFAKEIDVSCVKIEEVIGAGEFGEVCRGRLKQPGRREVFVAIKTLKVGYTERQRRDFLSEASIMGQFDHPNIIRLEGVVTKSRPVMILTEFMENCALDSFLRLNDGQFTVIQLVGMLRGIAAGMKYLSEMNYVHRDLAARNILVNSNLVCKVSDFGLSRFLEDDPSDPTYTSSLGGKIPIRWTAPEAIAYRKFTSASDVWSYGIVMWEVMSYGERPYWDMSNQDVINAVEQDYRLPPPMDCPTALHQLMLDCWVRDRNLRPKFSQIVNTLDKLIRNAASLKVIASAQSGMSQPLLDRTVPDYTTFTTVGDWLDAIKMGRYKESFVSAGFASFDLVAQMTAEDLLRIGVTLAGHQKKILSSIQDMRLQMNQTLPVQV

[9] = target: Receptor tyrosine-protein kinase erbB-4 (Homo sapiens) (UniProt Q15303); conditions: at 1 µM
Receptor tyrosine-protein kinase erbB-4 (Homo sapiens), sequence (Q15303 whole entry): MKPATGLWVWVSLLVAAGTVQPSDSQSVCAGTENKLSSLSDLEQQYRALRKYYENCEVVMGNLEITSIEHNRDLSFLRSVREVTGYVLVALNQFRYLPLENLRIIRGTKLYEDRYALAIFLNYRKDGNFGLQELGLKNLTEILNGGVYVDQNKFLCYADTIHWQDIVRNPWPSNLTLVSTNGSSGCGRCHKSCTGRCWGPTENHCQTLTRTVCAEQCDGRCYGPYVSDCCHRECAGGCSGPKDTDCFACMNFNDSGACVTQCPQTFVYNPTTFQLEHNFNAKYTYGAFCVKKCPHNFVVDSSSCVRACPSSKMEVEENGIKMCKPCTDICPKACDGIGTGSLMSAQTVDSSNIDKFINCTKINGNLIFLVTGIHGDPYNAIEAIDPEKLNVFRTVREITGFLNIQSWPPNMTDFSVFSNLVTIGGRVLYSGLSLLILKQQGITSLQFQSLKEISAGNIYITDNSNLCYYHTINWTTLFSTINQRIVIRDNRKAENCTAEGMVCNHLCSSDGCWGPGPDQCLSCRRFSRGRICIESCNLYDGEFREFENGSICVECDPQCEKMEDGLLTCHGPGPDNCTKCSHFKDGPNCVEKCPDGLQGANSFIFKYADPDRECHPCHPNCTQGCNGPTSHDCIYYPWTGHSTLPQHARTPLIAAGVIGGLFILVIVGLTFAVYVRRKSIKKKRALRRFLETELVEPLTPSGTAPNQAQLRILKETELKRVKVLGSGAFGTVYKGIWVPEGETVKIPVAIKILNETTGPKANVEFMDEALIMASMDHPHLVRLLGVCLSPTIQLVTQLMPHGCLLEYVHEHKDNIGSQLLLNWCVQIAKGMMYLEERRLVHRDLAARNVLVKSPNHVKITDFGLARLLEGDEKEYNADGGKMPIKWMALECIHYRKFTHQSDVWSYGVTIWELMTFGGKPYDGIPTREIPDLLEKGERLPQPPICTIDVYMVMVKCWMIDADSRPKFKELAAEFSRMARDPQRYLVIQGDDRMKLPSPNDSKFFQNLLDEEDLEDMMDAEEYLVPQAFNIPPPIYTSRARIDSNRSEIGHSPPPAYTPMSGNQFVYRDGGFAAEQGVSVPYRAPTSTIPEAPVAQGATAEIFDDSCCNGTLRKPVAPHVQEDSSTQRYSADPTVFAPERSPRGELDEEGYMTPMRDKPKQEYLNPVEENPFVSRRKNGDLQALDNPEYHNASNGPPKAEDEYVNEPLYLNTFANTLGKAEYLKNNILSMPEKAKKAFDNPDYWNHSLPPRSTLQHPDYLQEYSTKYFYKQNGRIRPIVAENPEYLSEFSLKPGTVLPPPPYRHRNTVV

Q: With `Cc1cncc2cccc(S(=O)(=O)N3CCCN(C(=O)CN)C[C@H]3C)c12` as the compound, how does the residual activity [1] read?
A: Its residual activity is 50%.

Q: And the residual activity [2]?
A: The residual activity was 83%.

Q: What about the residual activity [3] of the same compound?
A: Its residual activity is 66%.

Q: What about the residual activity [4] of the same compound?
A: The residual activity was 98%.

Q: And the residual activity [5]?
A: The residual activity was 85%.

Q: What about the residual activity [6] of the same compound?
A: Its residual activity is 75%.

Q: And the residual activity [7]?
A: Its residual activity is 31%.

Q: And the residual activity [8]?
A: Its residual activity is 128%.

Q: What about the residual activity [9] of the same compound?
A: Its residual activity is 89%.
